Screening results as filed in PubChem BioAssay.
esBAF inh: inhibitors of esBAF chromatin remodeling in mouse ES cells; Bmi1-luciferase knock-in reporter, 24 h; 100% = twice the neutral-well signal; reporter increase, % at 12.5 µM; 2% of 350,000 active; in the data active = activation above about 40%; inconclusive = no clear call, values can overlap the other calls;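 note: 0% = median of the plate's neutral control wells and 100% = double that signal; a rise in the Bmi1 reporter signal indicates esBAF inhibition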
MITF TRPM1 inh: reduces MITF-dependent TRPM1 promoter luciferase signal | AID 488899 | inhibition, % at 12.5 µM | 0.83% of 330,000 active | SK-MEL-5 TRPM1 promoter luciferase, 24 h;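 active = mean inhibition across replicates of 60% or more, whatever share of single replicates reaches that level; inconclusive = some that reach 60%, reason not given; inactive = mean inhibition across replicates below 60%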
PAX8 reporter: inhibitors of PAX8 transcriptional activity in RMG-I cells. RMG-I TPO-luciferase reporter, SteadyGlo, 24 h. inhibition, % at 12.6 µM. 1.2% of 360,000 active;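 active = mean replicate inhibition at least 60% with every replicate also reaching 60%; inconclusive = only one of the two criteria is met; inactive = mean below 60% and not all replicates reaching 60%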;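 note: luciferase light reporting Pax8 driven TPO promoter activity; plate controls were median of neutral control wells for no effect and mitoxantrone controls for full effect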
Wnt bcat act: activators of Wnt/beta-catenin signaling. Wnt/beta-catenin reporter cell assay, activator, plate reader. activation, % at 9.35 µM. 1.2% of 300,000 active. AID 743398; in the data active = activation above about 30%, passing the limit was not always enough; inconclusive = no clear call, values can overlap the other calls;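 note: 0% = neutral control wells and 100% = positive control wells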
MITF TRPM1 HTS: increases MITF-driven TRPM1 promoter luciferase signal. SK-MEL-5 TRPM1-promoter luciferase, 24 h; % of positive control, neutral wells = 0. activation, % at 12.5 µM. 0.75% of 300,000 active. AID 588334;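 active = mean activation of at least 80% with every replicate also reaching 80%; inconclusive = mean reaches 80% but some replicate falls short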;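 note: 0% = neutral control wells and 100% = parthenolide positive control wells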
EWS-Fli inh: inhibitors of EWS/Fli oncoprotein transcriptional activity | A673 NR0B1-luciferase reporter, viability-normalised | inhibition, % at 12.6 µM | 0.67% of 350,000 active;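 active = mean inhibition of at least 50% after viability correction, with every replicate also passing that limit; inconclusive = mean reaches 50% but only one of two replicates passes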;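 note: firefly luciferase signal divided by Alamar Blue viability fluorescence both relative to DMSO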
Numbers without * were called inactive; ? = inconclusive; / = no result given. This is a sample that favours compounds with a hit; in the whole collection about 4% have one here.

SMILES	esBAF inh	MITF TRPM1 inh	PAX8 reporter	Wnt bcat act	MITF TRPM1 HTS	EWS-Fli inh
COC(=O)[C@@H]1[C@@H](CO)[C@@H]2Cn3c(ccc(-c4ccccc4)c3=O)[C@H]1N2CC1CCOCC1	0	/	11	/	/	4
COC(=O)[C@H]1[C@H](CO)[C@H]2Cn3c(ccc(-c4ccccc4)c3=O)[C@@H]1N2CC1CC1	-7	/	/	/	/	-3
CCOC(=O)CC(NC(=O)C(Cc1ccc(N(CCCl)CCCl)cc1)NC(C)=O)C(=O)OCC (configuration not stated)	/	47	7	4	-46	68*
CN(C)C(=O)O/N=C(\N)COc1ccc(C(C)(C)C)cc1	4	-10	-4	2	/	57*
Cc1ccc(N2C(=O)NC(=O)/C(=C\C=C\c3ccco3)C2=O)cc1	-88	102*	10	0	-101	56*
C[C@@H]1CN([C@@H](C)CO)C(=O)c2c(c3ccccc3n2C)-c2ccccc2CO[C@H]1CN(C)C(=O)Oc1ccccc1	/	/	4	/	/	4
Cc1ccc(N2C(=O)NC(=O)/C(=C\c3ccoc3)C2=O)cc1	-9	9	-3	0	-8	-3
CC(=O)NC(Cc1ccc(N(CCCl)CCCl)cc1)C(=O)NC(C(=O)O)C(C)C (configuration not stated)	/	-21	16	0	4	1
O=c1[nH]c2ccccc2n1C1CCN(C(c2cc3ccccc3o2)c2nnnn2-c2ccc3c(c2)OCCO3)CC1 (configuration not stated)	-10	/	103*	0	/	26
COc1ccc(-n2nnnc2C(c2cc3ccccc3o2)N2CCC(n3c(=O)[nH]c4ccccc43)CC2)cc1 (configuration not stated)	-3	/	52	-7	/	36
CCc1ccc(-c2nn(Cc3ccccc3)cc2C=O)cc1	67*	-51	-264	14	69	-116
O=C1CNC[C@H]2[C@@H](c3ccc(Br)cc3)[C@@H](CO)N12	/	/	-7	/	/	-11
O=C(O)[C@H]1[C@H](CO)[C@H]2Cn3c(ccc(-c4ccc(F)cc4)c3=O)[C@@H]1N2CC1CCCCC1	1	/	-10	/	/	-3
COC(=O)[C@H]1[C@H](CO)[C@H]2Cn3c(ccc(/C=C/c4ccccc4)c3=O)[C@@H]1N2C(=O)C1CC1	1	/	/	/	/	22
C=C1C(C)C2C(Cc3ccccc3)NC(=O)C23C(OC(C)=O)C=CC(C)(O)CC(C)CC=CC3C1O (configuration not stated)	/	-1	?	-3	2	-11
CCCC[C@@H](C)C[C@@H](C)C(=O)N(C)[C@@H](CC(C)C)C(=O)N[C@H](C(=O)N(C)[C@H](C(=O)N1C[C@@H](O)C[C@H]1C(=O)N1C(=O)C=C[C@@H]1C)C(C)C)C(C)OC(C)=O (some centres not stated)	-71	100*	/	/	-99	/
C[C@H]1CN([C@@H](C)CO)C(=O)c2c(c3ccccc3n2C)-c2ccccc2CO[C@H]1CN(C)C(=O)Oc1ccccc1	/	/	5	/	/	7
O=c1[nH]c2ccccc2n1C1CCN(C(c2cccc3ccccc23)c2nnnn2-c2ccc3c(c2)OCCO3)CC1 (configuration not stated)	0	/	98*	-3	/	10
C=C1[C@@H](C)[C@H]2[C@H](Cc3ccccc3)NC(=O)[C@]23OC(=O)/C=C/[C@H](O)CCC[C@@H](C)C/C=C/[C@H]3[C@@H]1O	11	14	74*	-8	-13	-14
CCOC(=O)[C@@H]1[C@@H]2NC(=S)N(C)[C@@]1(COCc1ccc(OC)cc1)Oc1ccccc12	/	/	8	/	/	-10
O=C(Cc1ccccn1)N1CCCCN2[C@@H](CO)[C@@H](c3ccc(Br)cc3)[C@@H]2C1	-4	/	-9	/	/	-2
O=C(Cc1ccccn1)N1CC2(C1)[C@H](c1ccccc1)[C@H](CO)N2Cc1ccccn1	/	/	-5	/	/	1
COC(=O)[C@@H]1[C@@H](CO)[C@@H]2Cn3c(ccc(-c4ccccc4F)c3=O)[C@H]1N2Cc1ccncc1	4	/	-8	/	/	-1
Cc1nn(Cc2ccccc2)c(Cl)c1C(=O)Nc1ccc(OC(F)(F)F)cc1	/	0	-1	-6	2	/
Cc1ccc(Cn2nc(C(=O)Nc3ccc(Br)cc3)cc2C)cc1	59*	-36	-138	5	38	-86
